What all share (test): NCI-60 one-dose screen, 48 h (100 = growth as untreated, 0 = no growth, -100 = all killed)
One assay concerns NCI-H226 lung. The note with it: 10 µM unless noted.
Another assay has as its system HOP-62 NSCLC. The note with it: 10 µM unless noted.
The subject of the next assay is NCI-H460 lung. The note with it: 10 µM unless noted.
The subject of the next assay is HOP-92 NSCLC. The note with it: 10 µM unless noted.
A further assay deals with A549/ATCC NSCLC. The note with it: 10 µM unless noted.
A further assay has as its system 786-0 renal. The note with it: 10 µM unless noted.
A further assay deals with COLO 205 colon. The note with it: 10 µM.
The test system of another assay is DU-145 prostate. The note with it: 10 µM unless noted.
The next assay relates to MALME-3M melanoma. The note with it: 10 µM unless noted.
The subject of the next assay is MDA-MB-231 breast. The note with it: 10 µM unless noted.
The test system of the next assay is RXF 393 renal. The note with it: 10 µM unless noted.
A further assay relates to SF-268 CNS. The note with it: 10 µM unless noted.
The subject of the next assay is SF-295 CNS. The note with it: 10 µM unless noted.
A further assay has as its system SF-539 CNS. The note with it: 10 µM unless noted.
A further assay has as its system UACC-257 melanoma. The note with it: 10 µM unless noted.
In another assay the test system is M14 melanoma. The note with it: 10 µM unless noted.
The subject of the next assay is HCT-15 colon. The note with it: 10 µM.
For the next assay, the system named is HT29 colon. The note with it: 10 µM unless noted.
Another assay relates to SNB-75 CNS. The note with it: 10 µM unless noted.
The test system of the next assay is PC-3 prostate. The note with it: 10 µM unless noted.
Another assay deals with SK-MEL-5 melanoma. The note with it: 10 µM unless noted.
The test system of the next assay is UACC-62 melanoma. The note with it: 10 µM unless noted.
A further assay relates to LOX IMVI melanoma. The note with it: 10 µM unless noted.
The subject of the next assay is SK-MEL-28 melanoma. The note with it: 10 µM unless noted.
For another assay, the system named is SK-MEL-2 melanoma. The note with it: 10 µM unless noted.
For another assay, the system named is SN12C renal. The note with it: 10 µM unless noted.
The subject of another assay is UO-31 renal. The note with it: 10 µM unless noted.
The next assay deals with ACHN renal. The note with it: 10 µM unless noted.
The next assay concerns CAKI-1 renal. The note with it: 10 µM unless noted.
In another assay the test system is A498 renal. The note with it: 10 µM unless noted.
The test system of another assay is CCRF-CEM leukemia. The note with it: 10 µM unless noted.
The subject of another assay is RPMI-8226 leukemia. The note with it: 10 µM unless noted.
The next assay deals with OVCAR-5 ovarian. The note with it: 10 µM unless noted.
A further assay concerns OVCAR-4 ovarian. The note with it: 10 µM unless noted.
Another assay concerns SK-OV-3 ovarian. The note with it: 10 µM unless noted.
Another assay deals with IGROV1 ovarian. The note with it: 10 µM.
Another assay concerns OVCAR-3 ovarian. The note with it: 10 µM unless noted.
For the next assay, the system named is HS 578T breast. The note with it: 10 µM unless noted.
Another assay has as its system NCI/ADR-RES ovarian. The note with it: 10 µM unless noted.
Another assay deals with T-47D breast. The note with it: 10 µM unless noted.
A further assay concerns BT-549 breast. The note with it: 10 µM.
A further assay deals with SW-620 colon. The note with it: 10 µM unless noted.
The test system of the next assay is MCF7 breast. The note with it: 10 µM unless noted.
Another assay has as its system HCT-116 colon. The note with it: 10 µM unless noted.
A further assay relates to HCC-2998 colon. The note with it: 10 µM unless noted.
The subject of a further assay is KM12 colon. The note with it: 10 µM unless noted.
In a further assay the test system is HL-60(TB) leukemia. The note with it: 10 µM unless noted.

The structures appear in SMILES notation. Compounds without any hit were thinned out: in the full panel of roughly 83,000, 20% have a hit.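 Cells were grown in 96-well plates and exposed to the test compound at a single concentration for 48 hours; results are reported as percent growth, with values below 10 considered active.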 Unmarked numbers belong to inactive results. The source made the active and inactive calls.

For the compound `O=C(O)CNC(=O)c1ccccc1`, the growth was 109% in the assay with NCI-H226 lung; 93.4% in the assay on HOP-62 NSCLC; 103% in the assay with NCI-H460 lung; 92.4% in the assay with HOP-92 NSCLC; 101% in the assay on A549/ATCC NSCLC; 100% in the assay on 786-0 renal. In addition, the growth in the assay on COLO 205 colon was 104%; in the assay on DU-145 prostate, 119%; in the assay with MALME-3M melanoma it was 133%; in the assay with MDA-MB-231 breast, 110%; in the assay on RXF 393 renal, 102%; in the assay with SF-268 CNS it was 107%. Also, the growth was 104% in the assay with SF-295 CNS; 89% in the assay on SF-539 CNS; 92.4% in the assay with UACC-257 melanoma; 99.4% with M14 melanoma; 98% with HCT-15 colon; 114% in the assay on HT29 colon. The growth in the assay on SNB-75 CNS was 93.7%; in the assay on PC-3 prostate, 102%; in the assay with SK-MEL-5 melanoma, 98.9%; with UACC-62 melanoma, 103%; with LOX IMVI melanoma it was 95.9%; in the assay on SK-MEL-28 melanoma, 107%. Also, the growth is 97.2% in the assay on SK-MEL-2 melanoma; 107% in the assay with SN12C renal; 95.8% with UO-31 renal; 102% with ACHN renal; 83.2% in the assay with CAKI-1 renal; 85% with A498 renal. The growth is 101% in the assay with CCRF-CEM leukemia; 92.2% with RPMI-8226 leukemia; 98.6% with OVCAR-5 ovarian; 105% in the assay with OVCAR-4 ovarian; 104% with SK-OV-3 ovarian; 105% in the assay on IGROV1 ovarian. In addition, the growth was 105% in the assay with OVCAR-3 ovarian; 108% in the assay with HS 578T breast; 101% in the assay on NCI/ADR-RES ovarian; 104% with T-47D breast; 97.5% in the assay with BT-549 breast; 99.7% in the assay with SW-620 colon. Also, the growth in the assay with MCF7 breast is 104%; with HCT-116 colon, 98.2%; in the assay on HCC-2998 colon, 98.9%; in the assay with KM12 colon, 105%.

With `Nc1nc2nnc(-c3ccccc3)c(-c3ccccc3)n2n1`, the growth in the assay with HL-60(TB) leukemia is 146%.

Regarding `CCOC(=O)C1=C(C)NC(=O)NC1c1cc(=O)oc2ccc(C)cc12` (stereo not drawn), the growth in the assay on HL-60(TB) leukemia was 97.6%.

Take `COc1ccc(/C=C/C(=O)c2ccc(NC(=O)CSc3nnc(-c4cc(OC)c(OC)c(OC)c4)o3)cc2)cc1`: the growth in the assay on HL-60(TB) leukemia was -53.4% (active).

Consider `O=C(C1=Cc2cc3ccccc3n2Cc2cnnn21)c1ccc(O)cc1`, for which the growth in the assay with HL-60(TB) leukemia is 41.7%.

In the case of `COc1ccc2c3ccnc(C(F)(F)F)c3n(CCCCN)c2c1`, in the assay on HL-60(TB) leukemia, the growth was 53.8%.

For the compound `C/C(Cc1ccc(Cl)cc1)=C(\c1ccc(OCCN2CCCCCC2)cc1)c1ccc(OC(=O)Cc2ccccc2)cc1`, in the assay with HL-60(TB) leukemia, the growth was 15.8%.

Consider `COc1cc(-c2nc(SCCC(C)C)nc(N3CCOCC3)c2C#N)cc(OC)c1OC`, for which the growth in the assay with HL-60(TB) leukemia is 95.2%.

As for `COc1ccc(C2CC(c3ccccc3)=NN2C(=O)c2cc(OC)c(OC)c(OC)c2)cc1O` (stereo not drawn), the growth with HL-60(TB) leukemia was -29.3% (active).

As for `CC(/C=N/NC(=O)c1cc(-c2ccco2)[nH]n1)=C\c1ccccc1`, the growth in the assay on HL-60(TB) leukemia was 99%.

On to `O=C(C(Br)C(Br)c1ccccc1)C(Br)C(Br)c1ccccc1` (stereo not drawn), for which the growth in the assay with HL-60(TB) leukemia is -49.7% (active).

As to `O=[N+]([O-])c1ccc(/C=C/C=C/c2ccccc2)c(Cl)c1`, in the assay with HL-60(TB) leukemia, the growth is 91.9%.

Take `O=C(Nc1ccc(CO)cc1)c1ccccc1Nc1ccnc(C(F)(F)F)c1`: the growth in the assay with HL-60(TB) leukemia is 98.3%.

Take `CSCCC(NC(=O)c1ccccc1)C(=O)N/N=C1\S/C(=C/c2ccc(Cl)cc2)C(=O)N1C` (stereo not drawn): in the assay with HL-60(TB) leukemia, the growth was 51.6%.

Regarding `CSc1nc(-c2ccco2)c(C#N)c(=O)n1C`, the growth with HL-60(TB) leukemia is 95.9%.

For `CCOC1(OCC)OC(c2ccccc2)=C(C#N)C(/C=C\c2ccccc2)C1(OCC)OCC` (stereo not drawn), in the assay on HL-60(TB) leukemia, the growth was 80.1%.

Consider `COc1cccc(NC(=O)c2sc3nc4c(cc3c2N)C(=O)CCC4)c1`, for which the growth in the assay on HL-60(TB) leukemia is -2.55% (active).

On to `Nc1ccc(N(O)/C=C2\C=CC=CC2=O)cc1N`, for which the growth in the assay on HL-60(TB) leukemia is 73.2%.

Values taken from PubChem BioAssay (NCI).
